This note sets out measurements from PubChem BioAssay AID493001 (Johns Hopkins Ion Channel Center, 2010).

Screen size: about 1,900 compounds; about 430 (23%) were called active.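 Rule for the calls: active = duplicate-averaged calcium rise in uninduced cells above buffer wells' mean plus 5 SD; inactive = the rest.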 Only a sample is shown.

This experiment is described as follows: compound-evoked calcium rise in non-induced M3R cells, confirmation, artefact control for RGS4 inhibitor project, cell-based, HEK293 M3R, no carbachol, second counter-screen (AID 493001). The conditions noted are these: Fluo-4 calcium, at 10 µM; hits give high values, normalised: buffer wells 0%, carbachol wells 100%. Background: A counterscreen serves to expose hits that act by an unwanted route or on another target.
Regarding `COc1ccccc1C1C(C#N)=C(N)Oc2c1c(-c1ccccc1)nn2-c1ccccc1` (configuration not stated), the calcium response (agonist-mode artifact) was 8% (active).

For the compound `CNCC(O)c1ccc(O)c(O)c1` (configuration not stated), the calcium response (agonist-mode artifact) result was “inactive”. Under `O=C1NC(c2ccc(-c3ccccc3[N+](=O)[O-])o2)C(C(=O)c2ccc(Cl)cc2)C(O)(C(F)(F)F)N1` (configuration not stated) stands 7% (active).

Turning to `CCCCC1S/C(=N/N=C/c2cccs2)NC1=O` (configuration not stated), the calcium response (agonist-mode artifact) entry is “inactive”. For `CC(=O)Nc1ccc(S(=O)(=O)Nc2nc(-c3ccc(C(C)(C)C)cc3)cs2)cc1` the value was “inactive”. Turning to `C=CCOc1ccc(/C=C2/C(=O)ON=C2C)cc1OCC`, the calcium response (agonist-mode artifact) was 10% (active). Take `Cc1ccc(SC(CC(=O)c2ccc(C(C)(C)C)cc2)C(=O)O)cc1` (configuration not stated): the calcium response (agonist-mode artifact) result was “inactive”. Under `O=[N+]([O-])c1c(NCCO)cc(Sc2nc3ccccc3s2)c2nonc12` stands 114% (active).

With `O=C(O)c1ccc2c(c1)C(=O)N(c1ccc(/C=C/C(=O)c3ccccc3)cc1)C2=O`, the calcium response (agonist-mode artifact) entry was “inactive”. Under `COc1ccc(NCc2nnc(SCc3ccccc3)n2-c2ccc(OC)cc2)cc1` stands “inactive”; under `COc1cc(/C=C2/C(=O)ON=C2C)ccc1OCc1ccccc1F`, 222% (active). Consider `COc1ccc(C(C[N+](=O)[O-])n2nc(C)cc2C)cc1` (configuration not stated), for which the calcium response (agonist-mode artifact) was 16% (active).

On to `O=C(/C=C/c1ccc(Cl)c([N+](=O)[O-])c1)c1cccnc1`, for which the calcium response (agonist-mode artifact) result was “inactive”. Under `Oc1ccc(/C=N/Nc2ccc(C(F)(F)F)cn2)cc1O` stands “inactive”; under `O=C(Nc1ccccc1)OCc1cc(-c2ccc(Cl)cc2)on1`, “inactive”. As to `CC(C)c1nc(SCC(=O)Nc2cccc(C(=O)O)c2)c2c3c(sc2n1)CCCC3`, the calcium response (agonist-mode artifact) result was “inactive”. For the compound `C1=C(N2CCOCC2)/C(=C/c2nc3ccccc3[nH]2)CC1`, the calcium response (agonist-mode artifact) is 185% (active). Turning to `O=C(O)C(c1ccccc1)N1C(=O)/C(=C\c2ccc(-c3cccc(Cl)c3)o2)SC1=S` (configuration not stated), the calcium response (agonist-mode artifact) is 599% (active).

Regarding `O=C(Nc1ccc(Cl)cc1)OCc1cc(-c2ccccc2)on1`, the calcium response (agonist-mode artifact) result is “inactive”. Regarding `CCc1ccc(C2C(C#N)=C(N)N(N3CCOCC3)C3=C2C(=O)CC(C)(C)C3)s1` (configuration not stated), the calcium response (agonist-mode artifact) result was “inactive”.

Regarding `COc1ccc(/C(O)=C2/C(=O)C(=O)N(c3nc(C)c(C)s3)C2c2ccco2)cc1` (configuration not stated), the calcium response (agonist-mode artifact) result is “inactive”. As to `COc1ccc(OC)c(S(=O)(=O)N2CCCC(C(=O)N3CCC(C(N)=O)CC3)C2)c1` (configuration not stated), the calcium response (agonist-mode artifact) result is “inactive”.
